In PubChem BioAssay AID777 (Sanford-Burnham Center for Chemical Genomics, 2007):
Among all 96,000 compounds or so, about 19,000 (20%) were called active. A selection follows. Unmarked numbers belong to inactive results.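 Rule for the calls: active = blocking of liver enzyme CYP2C9 beyond about 50% at 5 µM (limit read from the data); inactive = the rest.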

molecular target: Cytochrome P450 2C9 (Homo sapiens) (UniProt P11712); assay: blockers of cytochrome P450 2C9 activity – biochemical, luminescence, ADME assay, primary screen (AID 777); conditions: CYP2C9 Supersomes, luciferin-H conversion, at 5 µM, active compounds read high
Sequence (P11712 whole entry, looked up): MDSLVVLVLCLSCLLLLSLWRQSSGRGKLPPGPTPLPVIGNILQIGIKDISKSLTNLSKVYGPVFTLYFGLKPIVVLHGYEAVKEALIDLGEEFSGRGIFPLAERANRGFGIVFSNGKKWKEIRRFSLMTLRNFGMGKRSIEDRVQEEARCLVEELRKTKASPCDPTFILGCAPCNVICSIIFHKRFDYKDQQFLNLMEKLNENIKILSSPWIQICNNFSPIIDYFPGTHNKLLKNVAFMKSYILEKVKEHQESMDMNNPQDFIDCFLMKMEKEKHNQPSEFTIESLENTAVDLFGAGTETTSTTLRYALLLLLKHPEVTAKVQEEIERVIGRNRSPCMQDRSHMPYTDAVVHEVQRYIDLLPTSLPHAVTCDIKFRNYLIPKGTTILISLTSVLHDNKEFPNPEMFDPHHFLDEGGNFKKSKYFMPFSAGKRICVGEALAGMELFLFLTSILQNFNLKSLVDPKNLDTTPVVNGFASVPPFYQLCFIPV

Compound	inhibition
COc1ccc(CCNC(=O)C2CCCN(Cc3nc(-c4cccc(Cl)c4)oc3C)C2)cc1OC (stereo not drawn)	58.8% (active)
O=C(O)c1ccc(COc2c(F)c(F)cc(F)c2F)o1	-9.4%
O=c1[nH]c(-c2ccccc2)c(-c2ccccc2)[nH]1	17.9%
O=C(O)c1ccccc1NC(=S)NC(NC(=O)c1ccccc1[N+](=O)[O-])C(Cl)(Cl)Cl (stereo not drawn)	72.3% (active)
COCCCNC(=O)C1CC(=O)N(c2ccc(C)cc2)C1 (stereo not drawn)	-1.7%
COCCn1c(CN2CCC(Cc3ccccc3)CC2)nc2c1c(=O)n(C)c(=O)n2C	54.2% (active)
Cc1cc(C(=O)N2CCN(c3ccccn3)CC2)c(C)o1	12.4%
O=C(CC1N=C2c3ccccc3N=C(SCc3ccccc3Cl)N2C1=O)NCc1ccco1 (stereo not drawn)	85.2% (active)
Cc1cc(C)c2nc(SCCC#N)nc(C)c2c1	-19.9%
COCCOC(=O)c1sc(=S)n(CCOC)c1N	1%
Cc1ccc(S(=O)(=O)Nc2nc3ccccc3nc2N2CCc3ccccc3C2)cc1	96% (active)
COc1ccc(OCC(=O)N2CCN(C(=O)COc3ccccc3)CC2)cc1	-2.8%
O=C1C=C(c2ccc(Cl)cc2)C(=O)N1Nc1ccccc1	45.5%
Cc1noc(C)c1CSc1nnc2ccc3ccccc3n12	4.4%
O=C1c2ccccc2C(=O)N1Cc1cc(-c2ccccc2Cl)no1	-135%
Cc1ccc2[nH]c(=O)c(-c3nc4c(C)cccn4c3NCc3ccco3)cc2c1	13%
CN1CCN(CC(O)COCc2ccc3c(c2)OCO3)CC1 (stereo not drawn)	-13.3%
COc1ccc(OC)c(C(=O)CSc2nnc(-c3cccs3)o2)c1	54.4% (active)
Cc1ccc(C(=O)N2CCN(C3CCCCC3)CC2)s1	25.8%
Cc1ccc(S(=O)(=O)NCCN2CCOCC2)cc1C	21.9%
O=C(Cc1ccc(S(=O)(=O)N2CCOCC2)s1)NCCC(c1ccccc1)c1ccccc1	71.6% (active)
CCC(C)Sc1nc(C)nc2c1c(=O)n(C)c(=O)n2C (stereo not drawn)	8.4%
COc1ccc(N(Cc2cc3cc(OC)ccc3[nH]c2=O)S(C)(=O)=O)cc1	26.9%

Compound	inhibition
O=C(c1cccc2ccccc12)N1CCN(c2ccccc2F)CC1	-14.7%
CC(C)c1ccc(/C=C/C(=O)NNC(=O)c2cccnc2)cc1	6.3%
N#Cc1c2c(c(-c3ccccc3)[nH]c1=O)CCCC2	-12.7%
Brc1cccc(-c2nnc3n2CCC3)c1	-21.9%
Cc1ccc2c(CSc3nncs3)cc(=O)oc2c1	67% (active)
CCOc1ccc(-c2nnc(-c3ccco3)o2)cc1	31.6%
CCC(C)n1[nH]c(=O)cc1N (stereo not drawn)	-5.6%
CCCCc1c(O)nc2n(c1=O)CCS2	-21.9%
CC(C)(C)Oc1ncc(Br)c(OC(C)(C)C)n1	-16.6%
COc1ccc(N(CC(=O)N/N=C/c2cccs2)S(=O)(=O)c2ccc(OC)c(OC)c2)cc1	44.2%
O=C(CN1CCOCC1)N1CCCc2c1c(=O)oc1ccc(OCc3ccccc3)cc21	72.5% (active)
CCn1c(SCC(=O)Nc2nc3ccc(OC)cc3s2)nnc1-c1ccoc1C	68.2% (active)
CC(=O)c1c(C)n([O-])c2ccccc2[n+]1=O	-1.1%
CC(=O)Nc1ccc(NC(=O)CSCc2cnn(-c3ccccc3)c2-n2cccc2)cc1	86.6% (active)
CCn1c(C)nc2c1C(=O)c1ccccc1C2=O	-0.9%
Cc1ccc(-c2noc(CSc3nnc(-c4cccs4)n3C)n2)cc1	13%
CCOC(=O)Nc1ccc2c(c1)N(C(=O)CCN1CCN(CCO)CC1)c1ccccc1CC2	-14%
CC(C)C(=O)OCC(=O)Nc1ccc2c(c1)CCC2	-0.6%
CCOC(=O)Nc1ccc(S(=O)(=O)N(C)C(C)C)cc1	32%
N=c1n(Cc2ccc(Cl)cc2)c2ccccc2n1CC(O)c1ccco1 (stereo not drawn)	23.2%
CC(C)NC(=O)CCCn1c(=S)[nH]c2cc3c(cc2c1=O)OCO3	12.3%
CCn1c(SCC(=O)c2ccc3ccccc3c2)nnc1-c1cccs1	3.9%
CCOC(=O)N1CCN(C(=O)Cc2ccc(-n3c(=S)[nH]c4ccccc4c3=O)cc2)CC1	11.8%

Compound	inhibition
CCOC(=O)C1Sc2[nH]c(=O)sc2C(c2ccc(Cl)cc2)C1C(=O)OCC (stereo not drawn)	5.6%
O=C1C2C3C=CC(C4CC34)C2C(=O)N1/N=C/c1ccc(-c2ccccc2[N+](=O)[O-])o1 (stereo not drawn)	36.8%
O=C(Cn1c(=O)n(Cc2ccco2)c(=O)c2ccccc21)NCC1CCCO1 (stereo not drawn)	57.3% (active)
CCOc1ccccc1NC(=O)Nc1cc(OC)ccc1OC	4.9%
COc1ccc(-c2noc(CSc3ccc(C)cc3)n2)cc1	52.3% (active)
CCOc1ccc2nc(NCCNS(=O)(=O)c3ccccc3)c(C#N)cc2c1	22.2%
COC(=O)c1cnn2c(C(F)(F)F)cc(-c3ccco3)nc12	-10.8%
Cc1ccc(-n2nc3c(c2NC(=O)CCC2CCCCC2)CS(=O)C3)cc1 (stereo not drawn)	12%
CCOC(=O)C1=C(C)N=c2s/c(=C\C(=O)OC)c(=O)n2C1c1ccc(OC)cc1 (stereo not drawn)	6.6%
CCN(c1ccccc1)S(=O)(=O)c1ccc(NC(=O)C(C)(C)C)cc1	31.5%
CCC(C)Sc1nnc(-c2c[nH]c3ccccc23)n1CCOC (stereo not drawn)	-4.5%
CCCCNC(=O)CSc1nccn1Cc1ccccc1	23%
CNC(=O)c1nnc(Cc2ccc(Cl)cc2)o1	5%
COCc1cc(C(C)=O)ccc1OC	-37.2%
O=C(NCc1ccccc1)C1C(=O)N(Cc2ccccc2)C(=O)C1C1(O)CCCC1 (stereo not drawn)	33.6%
O=C(OC(C(=O)NC1CCCC1)c1ccc(F)cc1)c1ccno1 (stereo not drawn)	13.9%
CCN(CC)S(=O)(=O)c1ccc2nc(COC(=O)c3n[nH]c4ccccc34)[nH]c2c1	77.2% (active)
CC(=NC1CCN(Cc2ccccc2)CC1)c1c(O)[nH]c(=O)[nH]c1=O	-1.3%
Cc1ccc(-c2c3c(=O)n(C)c(=O)n(C)c3cn2-c2ccccc2O)cc1	43.7%
COc1cccc(-c2nnc(NC(=O)c3ccc(S(=O)(=O)N(CC(C)C)CC(C)C)cc3)o2)c1	58.9% (active)
O=S(=O)(N/N=C\c1cccn1-c1ccccc1)c1ccc2ccccc2c1	-71.5%
COc1cccc(Oc2ccc(N)cc2)c1	4.7%
